A selection: hits, their analogues and other compounds. The true share with any hit is near 19%.
IL-1B inflam inh – inflammasome signaling inhibition, IL-1 beta readout. THP-1 LPS/ATP IL-1B secretion, AlphaLISA, 16 h; hits give low values. activity change, % at 57.5 µM. actives 4.7% (n = 360,000). AID 743279; in the data active = activity change below about -50%; inconclusive = mostly about -30% to -49%
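Secreted IL-1B measured by AlphaLISA bead assay after 16 h compound exposure of THP-1 cells; compounds (final up to 57.5 uM) added 1 h before LPS (250 ng/mL) and ATP (1.25 mM) stimulation; lower signal means less secretion.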
HT1080 IDH1KD tx – toxicity to HT-1080 IDH1 knockdown cells (counter line); actives 2% (n = 360,000); AID 686971; HT-1080 IDH1 knockdown viability, ATP luminescence, 48 h; Potency, µM (series often up to 46.1 µM), usual class: cytotoxic
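% activity derives from luminescence (CellTiter-Glo), normalised to DMSO and no-cell wells. HT-1080-IDH1KD cells, 750/well, had 48 h compound exposure at 37 °C.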
TDP1 cell noCPT – qHTS for Inhibitors of human tyrosyl-DNA phosphodiesterase 1 (TDP1): qHTS in cells in absence of CPT. actives 15% (n = 420,000). DT40 Tdp1-/- hTDP1 cells, no CPT, ATP luminescence, 48 h. Potency, µM (titrated, usually from 46.2 µM), actives largely listed as inhibitors; also: nearly all actives have a fitted effect of over 55% in size
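Camptothecin absent (DMSO only). Human TDP1-complemented DT40 knockout cells, 400 cells/well, 37 °C for minimum 48 hr; ATP measured via CellTiter-Glo, 30 min dark incubation, luminescence.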
DT40 TDP1 CPT – growth inhibition of DT40 Tdp1-/-;hTDP1 cells with camptothecin (screen for TDP1 inhibitors); chicken DT40 Tdp1-/-;hTDP1 cells + 20 nM CPT, ATP luminescence, 48 h; Potency, µM (top dose mostly 46.2 µM), actives largely listed as inhibitors; actives 12% (n = 420,000); AID 686979; also: nearly all actives have a fitted effect of over 55% in size
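Chicken DT40 Tdp1-/- cells stably complemented with human TDP1 were seeded at 400 cells/well in medium containing 20 nM camptothecin, exposed to pin-transferred compounds, and grown at 37 °C for at least 48 hr. Viability was read as ATP luminescence.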
HT1080-NT tox – kills 2HG-producing HT-1080-NT fibrosarcoma cells. HT-1080-NT fibrosarcoma viability, CellTiter-Glo ATP luminescence, 48 h. Potency, µM (series often up to 46.1 µM), usual class: cytotoxic. actives 1.6% (n = 360,000). AID 686970;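 also: NT is the 2HG producing partner of a matched IDH1 knockdown line; nearly all actives have a fitted effect of over 55% in size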
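A 48-hour cytotoxicity screen used HT-1080-NT cells plated 2 hours before compound delivery. ATP-based CellTiter-Glo luminescence measured viability, normalized to DMSO and no-cell controls.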
Hits are given with their value; 0 = inactive; ? = inconclusive; - = no result shown; [ ] = another dose, or the depositor's remark. Unless noted, calls follow the shape of the dose curve; as a rule, active = well fitted curve in the direction sought with a large enough effect; inconclusive = small, poorly fitted or top-dose-only effect, or another doubt; inactive = no such curve, though single readings can be large; an effect the other way counts as inactive or inconclusive.

SMILES	IL-1B inflam inh	HT1080 IDH1KD tx	TDP1 cell noCPT	DT40 TDP1 CPT	HT1080-NT tox
O=C1C=CC(O)C2(CO)OC12 (configuration not stated)	-90	?	5.8µM	16µM	?
CCOC(=O)c1sc2ncn(CC(=O)Nc3cc(Cl)ccc3C)c(=O)c2c1C	-	-	0	0	-
O=C(/C(=C(\O)c1ccccc1)c1ncc[nH]1)c1ccccc1	0	0	0	0	0
N/C(=N\OC(=O)c1cc([N+](=O)[O-])ccc1Cl)c1ccccn1	-95.7	?	18.4µM	?	?
CC(C)(C)c1cc(CSC(=S)NC2CCS(=O)(=O)C2)c(Br)c(C(C)(C)C)c1 (configuration not stated)	-58	?	12µM	6.5µM	?
COCc1ccc(CN2Cc3ccccc3OC(c3ccccc3OC)C2)o1 (configuration not stated)	-	-	0	0[9.04 µM]	-
Cc1csc(NC(=O)c2sc3nc(-c4cccs4)ccc3c2N)n1	-72.2	?	25.1µM	?	0
CCOC(=O)Cc1csc(NC(=O)c2cc3c(s2)CCCC3)n1	0	?	?	?	0
Cc1ccc(OCCC(=O)N(CCC(C)C)c2c(N)n(Cc3ccccc3)c(=O)[nH]c2=O)cc1	0	0	21µM	0	0
COC(=O)c1c(NC(=O)CCCOc2ccc(C)cc2)sc2c1C(C(=O)OC)CC2 (configuration not stated)	-	-	13µM	14.6µM	-
CCOC(=O)c1cnc2c(C)cc(C)cc2c1NCCc1ccc(OC)c(OC)c1	-	-	23.1µM	20.6µM	-
COCCNC(=O)/C(C#N)=C/C=C/c1ccccc1[N+](=O)[O-]	-107	?	7.3µM	10µM	?
Cc1nn(CC(=O)NC(C)C)c(C)c1[N+](=O)[O-]	0	0	0	0	?
Cc1ccc(NC(=O)CC(C)CC(=O)NCc2ccccc2)cc1Cl (configuration not stated)	0	0	?	13µM	0
O=S(=O)(N(Cc1ccccc1)[C@H](CO)Cc1ccccc1)N(Cc1ccccc1)[C@H](CO)Cc1ccccc1	0	0	?	?	0
CCOC(=O)C1=C[C@@H](C(C)(C)C)N(S(=O)(=O)c2ccc(C)cc2)[C@H]1c1ccc(C#N)cc1	0	0	0	?	0
Cc1ccc(CNC(=O)C2CCN(S(=O)(=O)N3CCOCC3)CC2)cc1	0	0	0	0	0
COc1ccc(C(=O)N(Cc2ccco2)Cc2ccc(C)o2)cc1	-	-	21µM	21µM	-
CC(C)CN(C[C@@H](OP(=O)(O)O)[C@H](Cc1ccccc1)NC(=O)O[C@H]1CCOC1)S(=O)(=O)c1ccc(N)cc1	-	-	0	0	-
CCOC(=O)N1CCN(c2c(NCc3ccccc3OC)c(=O)c2=O)CC1	0	0	?	?	0
O=c1c2ccccc2sc2ccc(C#CC3(O)CCCCC3)cc12	?	0	?	?	0
Cc1ccc(CNC(=O)[C@]2(C)CCC[C@@]3(C)C4CC[C@@]5(C)C[C@]4(CCC32)CC5=O)cc1 (some centres not stated)	0	0	?	?	0
CCOc1ccc(CCNC(=O)Cn2ccc3ccccc3c2=O)cc1OCC	0	0	0	0	0
CC(C)CC(=O)Nc1ccc(C(=O)NNC(=S)NC(=O)C2CCCCC2)cc1	0	?	16µM	15µM	7.9µM
Cc1cccc2sc(N(CCN(C)C)C(=O)/C=C/c3cccs3)nc12	-93.3	?	18.4µM	16.4µM	?
SMILES	IL-1B inflam inh	HT1080 IDH1KD tx	TDP1 cell noCPT	DT40 TDP1 CPT	HT1080-NT tox
CCC(COC)NC(=O)CCc1nnc(Cc2cccc(C(F)(F)F)c2)o1 (configuration not stated)	0	0	0	0	0
CCOc1ccc(OCC)c(NC(=O)CN2CCN(C(=O)c3ccco3)CC2)c1	0	0	?	?	0
COc1ccc(C(C)=O)cc1Cn1c(C)c(C(=O)NCc2cccc(C)c2)sc1=O	-78.5	0	?	?	0
COC(=O)C1=C(C)N(Cc2ccccc2)C(=NCCc2cccnc2)N[C@H]1c1ccc(Br)cc1	0	?	4.6µM	3.7µM	?
CCOC(=O)c1ccc(NC(=S)N2CCN(C(=O)C3CCCO3)CC2)cc1 (configuration not stated)	0	0	0	0	0
O=S(=O)(Nc1cccc(-c2ccc(N3CCCC3)nn2)c1)c1cc(F)ccc1F	-	-	0	0	-
Cc1nn(CCC(=O)NNC(=S)NCC(C)C)c(C)c1Br	0	1.3µM	6.5µM	7.3µM	1.1µM
COc1ccc(/C=N/NC(=O)Nc2cccc3nsnc23)cc1OC	0	0	9.2µM	9.2µM	0
CCOc1ccc(NC(=O)NCCN2CCN(c3ccccc3F)CC2)cc1	?	0	?	?	0
CCOc1ccc(N=Nc2ccc(O)c3ncccc23)cc1	0	?	?	?	?
CC1(C)O[C@@H](CC(=O)O)[C@]23CO[C@H](C(=O)[C@]4(C)C2CC[C@@]2(C)[C@H](c5ccoc5)OC(=O)C5O[C@]524)[C@@H]13 (some centres not stated)	0	0	0	0	0
CC1=C(C(=O)Nc2ccccc2C)C(c2cccs2)n2nc(SCc3cc(C)ccc3C)nc2N1 (configuration not stated)	-	-	5.8µM	?	-
CC[C@@]12C(=O)N(c3cccc(Cl)c3)C(=O)N1[C@H](c1ccc(Br)cc1)[C@@H]1C(=O)N(C(C)(C)C)C(=O)[C@@H]12	0	0	16µM	26µM	0
O=C(Nc1cccc(Cl)c1)N(Cc1nc2ccccc2c(=O)[nH]1)Cc1cccs1	?	0	23µM	23µM	0
NC(=O)CSc1nc2ccc(NC(=O)COc3ccccc3)cc2s1	-	-	23µM	?	-
CC1CCC(C(C)C)C(OCC(O)CNC(C)C)C1 (configuration not stated)	0	0	?	23µM	0
Cc1cccc(-c2nnc3sc(-c4ccccc4C)nn23)c1	0	?	14.6µM	?	?
Cc1cc(NC(=O)CCS(=O)(=O)c2nc(-c3ccccc3)cc(C(F)(F)F)n2)no1	-120.9	0[9.24 µM]	1.84µM	1.64µM	?
C[C@H](CO)N1C[C@H](C)[C@@H](CN(C)C(=O)NC2CCCCC2)Oc2c(NC(=O)Cc3ccccc3)cccc2C1=O	0	0	0	0	?
COc1ccc2oc(-c3ccco3)cc(=O)c2c1	-62	0	?	?	0
COc1ccc(NC(=O)CCn2c(=O)c3cccn3c3cccnc32)cc1Cl	-	-	0	0	-
COc1ccc(Cn2c(=O)c3cccnc3n(Cc3ccc([N+](=O)[O-])cc3)c2=O)cc1	0	0	0	?	0
N#Cc1cccc(-c2ccc3ncnc(NCc4ccccc4)c3c2)c1	-	-	26µM	?	-
COc1ccc(OCc2nc3c4c(-c5ccccc5)c(-c5ccccc5)oc4ncn3n2)cc1	-	-	0	0	-
Cc1cc(C)nc(SCc2ccc(C(=O)N/N=C/c3ccco3)cc2)n1	0	0	0	0	0
CN(C)c1ccc(NC(=O)CN2C(=O)c3ccccc3C2=O)cc1	0	0	0	0	0
Cc1ccc(NC2CCCN(C(=O)C3CCCC3)C2)cc1C (configuration not stated)	0	0	?	?	0

Screens: PubChem, National Center for Advancing Translational Sciences (NCATS)
